Only some compounds are listed: those with a hit (about 1.2% of all), similar ones and a draw of the others.
RGS4-Gao reg – modulators of RGS4 binding to Galphao, primary screen, biochemical, multiplexed bead flow cytometry | binding response (% of control), % at 10 µM | hit rate 0.33% among 220,000 | actives lie on both sides | Guanine nucleotide-binding protein G(o) subunit alpha (Homo sapiens), P09471; in the data active means binding response below about 49% or above about 150%; inactive means in between;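 further: fluorescent Galphao activated with aluminum fluoride binding bead-coupled RGS4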
Target sequence (P09471 whole entry, looked up): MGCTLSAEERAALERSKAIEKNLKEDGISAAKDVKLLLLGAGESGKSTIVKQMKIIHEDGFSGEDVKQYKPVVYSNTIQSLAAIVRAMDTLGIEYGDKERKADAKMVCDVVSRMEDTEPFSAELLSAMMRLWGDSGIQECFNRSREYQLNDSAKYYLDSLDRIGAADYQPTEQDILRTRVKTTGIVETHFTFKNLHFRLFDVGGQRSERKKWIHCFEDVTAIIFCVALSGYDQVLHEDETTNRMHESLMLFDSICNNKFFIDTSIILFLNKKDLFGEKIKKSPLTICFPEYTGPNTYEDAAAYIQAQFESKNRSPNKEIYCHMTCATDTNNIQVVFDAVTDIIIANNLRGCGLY
RGS16-Gao – modulators of RGS16 binding to Galphao, primary screen, biochemical, human proteins, multiplexed bead flow cytometry | Regulator of G-protein signaling 16 (Homo sapiens) + Guanine nucleotide-binding protein … | AID 1441, 2008 | bead-based flow cytometry RGS16-Galphao binding, fluorescence; actives lie on both sides | binding response (% of control), % at 10 µM | hit rate 0.38% among 220,000;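 further: Galphao activated by GDP with aluminum fluoride before binding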
RGS7-Gao – RGS7-Galphao binding modulators, primary screen, biochemical, multiplexed bead flow cytometry | actives lie on both sides | binding response (% of control), % at 10 µM | hit rate 0.35% among 220,000; in the data active means binding response below about 49% or above about 150%; inconclusive means no clear call, values can overlap the other calls; inactive means in between;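 further: fluorescent Galphao held in activated GDP-AlF4 state binding bead-coupled RGS7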
GSH fluor – compound fluorescence on glutathione beads, profiling panel, artefact control, biophysical, 488/530 nm, flow cytometry; fluorescence (KMESF) at 10 µM; hit rate 0.25% among 190,000; GSH beads flow cytometry, compound fluorescence 488/530 nm; active compounds read high; in the data active means fluorescence above about 89;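 further: glutathione beads carrying GST-tagged Bcl family fusion proteins plus one bare bead set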
RGS8-Gao reg – RGS8-Galphao binding modulators, primary screen, biochemical, multiplexed bead flow cytometry; Guanine nucleotide-binding protein G(o) subunit alpha (Homo sapiens), P09471; actives lie on both sides; response (percent of control binding), % at 10 µM; hit rate 0.34% among 220,000; AID 1423, 2008; in the data active means response below about 60% or above about 140%; inactive means in between;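 further: Galphao activated as the GDP aluminium fluoride complex binding bead-coupled RGS8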
Avidin fluor – green autofluorescence of compounds with avidin beads – biophysical, 488/530 nm, flow cytometry, artefact control, profiling panel | compound fluorescence 488/530 nm; active compounds read high | hit rate 0.38% among 220,000 | AID 1775, 2009 | fluorescence (KMESF) at 10 µM; in the data active means fluorescence above about 47
RGS4-Gao HTS – modulators of RGS–Galpha-o binding, primary screen, biochemical, multiplexed beads, flow cytometry, RGS4/7/8/16/19. shares compounds with RGS16-Gao. multiplexed bead flow cytometry. RGS4–Galpha-o binding response, % at 10 µM. hit rate 99% among 1,600;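 further: fluorescently labeled Galpha-o bound to GDP with aluminium fluoride binding biotinylated RGS beads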
Biotin-avidin – disruption of biotin probe capture by avidin, counter-screen for RGS protein interaction modulators, biochemical, flow cytometry, bead-based; streptavidin beads, fluorescein-biotin binding; 1,700 tested, under 10 active; shares compounds with RGS16-Gao; inhibition, % at 10 µM;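 active means inhibition above 50%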;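 further: median green fluorescence of gated singlet beads compared with DMSO control wells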
RGS8-Gao confirm – RGS8-Galphao binding modulators, confirmation, biochemical, multiplexed bead flow cytometry, single concentration. shares compounds with RGS16-Gao. bead-based flow cytometry RGS8-Galphao binding, fluorescence; actives lie on both sides. binding response (% of control), % at 10 µM. hit rate 3% among 1,700. AID 1836, 2009; in the data active means binding response below about 72% or above about 130%; inactive means in between;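 further: Galphao activated as GDP AlF4 complex before binding bead RGS8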
RGS7-Gao single – RGS7-Galphao binding modulators, confirmation, biochemical, multiplexed bead flow cytometry, single concentration. response (percent of control binding), % at 10 µM. bead-based flow cytometry RGS7-Galphao binding; actives lie on both sides. AID 1837, 2009. shares compounds with RGS16-Gao. hit rate 7.8% among 1,700; in the data active means response below about 75% or above about 130%; inactive means in between;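 further: fluorescent Galphao activated with GDP and aluminum fluoride binding bead-coupled RGS7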
RGS16-Gao conf – modulators of RGS16-Galphao protein binding, confirmation, biochemical, single concentration, multiplexed bead flow cytometry; shares compounds with RGS16-Gao; bead-based flow cytometry; actives lie on both sides; response (% of control binding), % at 10 µM; hit rate 4% among 1,700; in the data active means response below about 74% or above about 130%; inactive means in between;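 further: Galphao activated as the GDP aluminium fluoride complex binding bead-coupled RGS16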
RGS4-Gao single – modulators of RGS4-Galphao protein binding, confirmation, biochemical, single concentration, multiplexed bead flow cytometry; binding response (% of control), % at 10 µM; actives lie on both sides; hit rate 4% among 1,700; shares compounds with RGS16-Gao; in the data active means binding response below about 74% or above about 130%; inactive means in between
RGS19-Gao single – regulators of RGS19-Galphao binding, confirmation, biochemical, single point, multiplexed bead flow cytometry; shares compounds with RGS16-Gao; hit rate 5% among 1,700; bead-based flow cytometry RGS19-Galphao binding; actives lie on both sides; AID 1841, 2009; response (percent of control binding), % at 10 µM; in the data active means response below about 50% or above about 160%; inactive means in between
A number is an active result; i = inactive; ? = inconclusive; nt = no result given; [ ] = another dose, or the depositor's remark. Unless noted, how the calls were made is not given here.

SMILES	RGS4-Gao reg	RGS16-Gao	RGS7-Gao	GSH fluor	RGS8-Gao reg	Avidin fluor	RGS4-Gao HTS	Biotin-avidin	RGS8-Gao confirm	RGS7-Gao single	RGS16-Gao conf	RGS4-Gao single	RGS19-Gao single
Cc1cc(C)n(C(N)=NC(=O)c2ccc([N+](=O)[O-])cc2)n1	35	i	?	nt	54	i	nt	i	i	i	i	i	i
CCOc1cccc2cc(-c3nnc(NCc4ccc5c(c4)OCO5)s3)c(=O)oc12	nt	nt	nt	i	nt	nt	nt	i	i	i	i	i	166.7[activator]
CC12c3ccccc3C(c3ccccc31)C1C(=O)N(c3cccnc3)C(=O)C12 (stereo not drawn)	i	i	i	i	i	i	nt	nt	nt	nt	nt	nt	nt
O=C(COc1ccccc1)NC1CCCc2ccccc21 (stereo not drawn)	i	i	i	i	i	i	nt	nt	nt	nt	nt	nt	nt
CCc1nnc(NC(=O)CCc2ccc(C)o2)s1	170[activator]	i	158[activator]	i	151[activator]	i	nt	i	i	i	i	i	i
CSc1nc(-c2ccccc2)nn1S(=O)(=O)c1ccccc1	173[activator]	199[activator]	171[activator]	i	i	96	nt	i	i	i	i	i	i
COc1ccccc1CNC(=O)C(NC(=O)c1ccccc1)C(C)C (stereo not drawn)	i	i	i	i	i	i	nt	nt	nt	nt	nt	nt	nt
CCCC(=O)N=c1sc2c(OC)ccc(OC)c2n1C	i	i	?	nt	i	i	nt	nt	nt	nt	nt	nt	nt
O=C1S/C(=C/c2ccc(N3CCOCC3)o2)C(=O)N1Cc1ccc(F)cc1	i	i	i	i	i	i	nt	nt	nt	nt	nt	nt	nt
CC(CCC(=O)O)C1CC[C@@]2(C)C3C(=O)CC4C(C)(C)C(O)CC[C@]4(C)C3C(=O)C[C@]12C (stereo partly drawn)	i	i	?	nt	56.8	i	88.8	i	i	i	i	i	i
CC/C(=N/NC(=O)c1ccccc1)c1ccc(OCCN2CCOCC2)cc1	206.9[activator]	i	189.7[activator]	i	188.7[activator]	i	nt	i	i	i	i	i	i
Cc1cccc(NC(=O)c2ccccc2-c2ccccc2)c1	i	i	?	i	i	i	nt	nt	nt	nt	nt	nt	nt
O=C(CSc1nnnn1-c1ccccc1)Nc1ccc(Cl)cc1	i	i	i	i	i	i	nt	nt	nt	nt	nt	nt	nt
CC(C)NC(=O)c1onc(CSc2cccc(Cl)c2)c1C(=O)O	i	i	i	i	i	i	nt	nt	nt	nt	nt	nt	nt
Cc1cc(C)c(C#N)c(N)n1	nt	nt	nt	i	nt	nt	nt	i	i	i	i	i	i
COc1ccccc1-n1c(-c2ccccc2)n[nH]c1=S	i	i	159[activator]	i	i	i	106	i	i	176[activator]	137[activator]	133[activator]	157[activator]

Bioassay records (PubChem BioAssay)
